# What was measured:
# Assay in all cases: DAPPL (digital affinity profiling via proximity ligation, sequencing); 10 mM Tris-HCl pH 7.5, 50 mM NaCl, 1 mM DTT, 4% glycerol, room temperature, 30 min; GST-TFs on glutathione beads, 16-mer random dsDNA library, 0.1% formaldehyde crosslink after washing; high values mean tight binding
# Conditions in all cases: protein: recombinant; tags: N-terminal GST; dsDNA, one strand shown
# FEV = molecular target: T1, FEV (Homo sapiens, UniProt Q99581 1-238)
# T1 sequence: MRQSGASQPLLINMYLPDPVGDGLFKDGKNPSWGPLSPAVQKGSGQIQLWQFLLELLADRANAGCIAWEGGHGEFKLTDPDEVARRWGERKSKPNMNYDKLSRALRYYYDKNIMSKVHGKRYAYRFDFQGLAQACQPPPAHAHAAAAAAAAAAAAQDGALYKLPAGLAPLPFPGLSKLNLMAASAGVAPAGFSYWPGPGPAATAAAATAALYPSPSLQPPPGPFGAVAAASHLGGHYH
# Outline: (§1)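 Binding signal is given per hexamer as its read frequency for a factor divided by its frequency in the tag-only sample. GST-fused human transcription factors were expressed in yeast, captured on glutathione beads, barcoded with DNA and pooled with that sample, then incubated with 200 nmole of a 16-mer random double-stranded DNA library in Tris/NaCl/DTT/glycerol buffer for 30 min at room temperature. The pools were then washed, crosslinked, proximity-ligated, amplified by PCR and sequenced on an Illumina NextSeq500.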
# ETV5 = ETV5 (Homo sapiens, UniProt P41161 1-510)
# Chain of ETV5 (P41161 whole entry): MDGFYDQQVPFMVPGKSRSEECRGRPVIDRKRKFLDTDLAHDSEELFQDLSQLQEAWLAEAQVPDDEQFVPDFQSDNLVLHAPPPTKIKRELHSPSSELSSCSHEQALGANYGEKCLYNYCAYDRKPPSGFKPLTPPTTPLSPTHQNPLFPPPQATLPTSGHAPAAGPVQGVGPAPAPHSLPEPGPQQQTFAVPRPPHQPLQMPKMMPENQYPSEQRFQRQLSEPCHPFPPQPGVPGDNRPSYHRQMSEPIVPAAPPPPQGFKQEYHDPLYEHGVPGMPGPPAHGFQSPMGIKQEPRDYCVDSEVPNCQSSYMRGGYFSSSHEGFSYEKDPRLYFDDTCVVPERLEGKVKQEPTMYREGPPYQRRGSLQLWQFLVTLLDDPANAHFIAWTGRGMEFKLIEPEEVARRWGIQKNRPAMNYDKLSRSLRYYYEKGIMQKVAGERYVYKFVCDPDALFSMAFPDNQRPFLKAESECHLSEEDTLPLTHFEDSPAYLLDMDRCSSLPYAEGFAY
# Outline: as §1
# SPIC = molecular target: T2, SPIC (Homo sapiens, UniProt Q8N5J4 1-248)
# T2 sequence: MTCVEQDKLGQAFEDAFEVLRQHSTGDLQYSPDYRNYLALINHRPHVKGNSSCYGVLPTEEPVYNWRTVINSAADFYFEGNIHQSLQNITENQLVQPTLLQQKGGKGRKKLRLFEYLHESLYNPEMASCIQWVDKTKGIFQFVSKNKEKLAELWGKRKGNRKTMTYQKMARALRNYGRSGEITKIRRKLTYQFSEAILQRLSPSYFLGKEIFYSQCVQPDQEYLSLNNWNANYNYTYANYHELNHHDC
# Outline: as §1
# ELF4 = ELF4 (Homo sapiens, UniProt Q99607 1-663)
# Chain of ELF4 (Q99607 whole entry): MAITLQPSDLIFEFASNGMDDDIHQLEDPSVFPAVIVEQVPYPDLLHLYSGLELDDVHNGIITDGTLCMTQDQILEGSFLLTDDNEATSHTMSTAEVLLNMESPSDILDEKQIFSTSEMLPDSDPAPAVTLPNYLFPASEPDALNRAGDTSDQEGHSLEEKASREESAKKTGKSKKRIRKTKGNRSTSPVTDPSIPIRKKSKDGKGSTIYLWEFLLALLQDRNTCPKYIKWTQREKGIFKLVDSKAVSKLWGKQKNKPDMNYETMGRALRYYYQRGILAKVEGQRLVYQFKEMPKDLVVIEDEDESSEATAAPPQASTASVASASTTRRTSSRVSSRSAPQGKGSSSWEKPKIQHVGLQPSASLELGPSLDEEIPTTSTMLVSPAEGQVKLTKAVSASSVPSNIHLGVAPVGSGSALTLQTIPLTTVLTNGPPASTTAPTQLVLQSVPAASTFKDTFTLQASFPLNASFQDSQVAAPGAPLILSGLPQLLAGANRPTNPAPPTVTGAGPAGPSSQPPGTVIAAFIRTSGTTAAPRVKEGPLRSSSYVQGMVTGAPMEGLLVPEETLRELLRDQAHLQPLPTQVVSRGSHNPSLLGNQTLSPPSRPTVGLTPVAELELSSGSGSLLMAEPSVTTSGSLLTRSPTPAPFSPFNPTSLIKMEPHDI
# Outline: as §1
# ELK4 = molecular target: T3, ELK4 (Homo sapiens, UniProt P28324-2 1-405)
# T3 sequence: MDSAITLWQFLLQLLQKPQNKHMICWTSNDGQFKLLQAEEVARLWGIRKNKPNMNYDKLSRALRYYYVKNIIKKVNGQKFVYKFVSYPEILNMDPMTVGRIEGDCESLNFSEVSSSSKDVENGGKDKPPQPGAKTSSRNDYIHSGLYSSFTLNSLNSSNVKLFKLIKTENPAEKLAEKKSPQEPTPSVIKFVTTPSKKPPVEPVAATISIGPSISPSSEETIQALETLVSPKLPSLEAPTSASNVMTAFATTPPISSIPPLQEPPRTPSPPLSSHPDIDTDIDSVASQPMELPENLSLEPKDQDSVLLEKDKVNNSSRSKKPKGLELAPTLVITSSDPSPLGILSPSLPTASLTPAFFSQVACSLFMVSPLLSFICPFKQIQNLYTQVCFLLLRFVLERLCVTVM
# Outline: as §1
# ETV2 = molecular target: T4, ETV2 (Homo sapiens, UniProt O00321 1-342)
# T4 sequence: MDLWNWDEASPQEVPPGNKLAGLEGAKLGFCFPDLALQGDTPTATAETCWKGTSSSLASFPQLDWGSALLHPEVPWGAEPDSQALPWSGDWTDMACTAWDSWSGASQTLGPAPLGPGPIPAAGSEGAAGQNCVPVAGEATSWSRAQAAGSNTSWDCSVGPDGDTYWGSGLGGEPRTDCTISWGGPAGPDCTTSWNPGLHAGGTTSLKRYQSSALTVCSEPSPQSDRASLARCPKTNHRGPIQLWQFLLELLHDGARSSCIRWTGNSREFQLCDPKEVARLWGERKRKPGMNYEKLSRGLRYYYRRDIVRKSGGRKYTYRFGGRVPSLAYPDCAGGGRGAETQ
# Outline: as §1
# ELF3 = molecular target: T5, ELF3 (Homo sapiens, UniProt P78545 1-371)
# T5 sequence: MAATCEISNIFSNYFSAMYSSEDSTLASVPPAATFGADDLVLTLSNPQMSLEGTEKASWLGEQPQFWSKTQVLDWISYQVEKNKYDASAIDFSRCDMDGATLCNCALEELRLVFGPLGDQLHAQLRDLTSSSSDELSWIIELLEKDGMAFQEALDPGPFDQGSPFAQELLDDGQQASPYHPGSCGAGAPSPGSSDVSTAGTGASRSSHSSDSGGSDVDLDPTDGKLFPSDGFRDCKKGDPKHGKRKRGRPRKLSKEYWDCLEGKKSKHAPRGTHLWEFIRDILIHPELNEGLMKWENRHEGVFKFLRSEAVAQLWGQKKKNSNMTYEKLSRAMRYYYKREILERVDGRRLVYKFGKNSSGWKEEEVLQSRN
# Outline: as §1
# ETV1 = ETV1 (Homo sapiens, UniProt P50549 1-477)
# Chain of ETV1 (P50549 whole entry): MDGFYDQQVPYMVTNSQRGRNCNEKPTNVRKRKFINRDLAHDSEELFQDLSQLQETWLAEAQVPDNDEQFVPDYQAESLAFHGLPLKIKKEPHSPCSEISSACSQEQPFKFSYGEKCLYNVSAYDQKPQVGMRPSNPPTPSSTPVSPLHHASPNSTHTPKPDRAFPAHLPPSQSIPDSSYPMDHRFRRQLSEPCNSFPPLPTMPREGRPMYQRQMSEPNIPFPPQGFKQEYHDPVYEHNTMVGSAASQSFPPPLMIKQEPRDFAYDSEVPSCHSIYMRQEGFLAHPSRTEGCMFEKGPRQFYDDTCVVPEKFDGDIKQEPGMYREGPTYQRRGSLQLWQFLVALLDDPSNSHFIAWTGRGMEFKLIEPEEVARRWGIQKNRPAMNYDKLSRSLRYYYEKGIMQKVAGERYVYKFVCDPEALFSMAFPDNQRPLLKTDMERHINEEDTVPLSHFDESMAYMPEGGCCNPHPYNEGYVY
# Outline: as §1
# ERF = molecular target: T6, ERF (Homo sapiens, UniProt P50548 1-548)
# T6 sequence: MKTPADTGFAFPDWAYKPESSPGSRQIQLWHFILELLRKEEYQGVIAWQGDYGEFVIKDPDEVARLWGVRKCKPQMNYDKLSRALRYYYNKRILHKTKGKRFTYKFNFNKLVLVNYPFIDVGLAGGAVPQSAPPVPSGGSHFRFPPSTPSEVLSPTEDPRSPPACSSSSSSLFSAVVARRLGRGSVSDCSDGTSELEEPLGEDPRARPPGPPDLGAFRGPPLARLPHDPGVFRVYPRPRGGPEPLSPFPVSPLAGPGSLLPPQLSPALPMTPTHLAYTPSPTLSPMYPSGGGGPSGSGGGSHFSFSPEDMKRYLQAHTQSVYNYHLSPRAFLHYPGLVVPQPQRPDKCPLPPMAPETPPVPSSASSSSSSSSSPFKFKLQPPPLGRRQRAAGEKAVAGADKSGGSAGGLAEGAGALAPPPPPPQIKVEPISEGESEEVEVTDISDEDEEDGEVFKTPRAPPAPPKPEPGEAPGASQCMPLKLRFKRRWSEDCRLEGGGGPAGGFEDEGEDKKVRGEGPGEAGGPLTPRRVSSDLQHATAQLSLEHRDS
# Outline: as §1
# ETV3L = molecular target: T7, ETV3L (Homo sapiens, UniProt Q6ZN32 1-361)
# T7 sequence: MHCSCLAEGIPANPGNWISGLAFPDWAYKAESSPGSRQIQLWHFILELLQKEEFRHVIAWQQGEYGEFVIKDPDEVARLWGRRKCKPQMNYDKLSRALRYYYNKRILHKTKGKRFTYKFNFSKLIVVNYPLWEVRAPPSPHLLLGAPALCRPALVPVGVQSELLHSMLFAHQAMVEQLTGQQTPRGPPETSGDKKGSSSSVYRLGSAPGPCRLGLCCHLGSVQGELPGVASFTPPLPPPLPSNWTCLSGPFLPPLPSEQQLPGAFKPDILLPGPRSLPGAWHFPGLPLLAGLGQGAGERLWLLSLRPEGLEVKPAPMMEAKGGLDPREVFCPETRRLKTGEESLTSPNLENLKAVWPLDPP
# Outline: as §1
# ETS2 = molecular target: T8, ETS2 (Homo sapiens, UniProt P15036 1-469)
# T8 sequence: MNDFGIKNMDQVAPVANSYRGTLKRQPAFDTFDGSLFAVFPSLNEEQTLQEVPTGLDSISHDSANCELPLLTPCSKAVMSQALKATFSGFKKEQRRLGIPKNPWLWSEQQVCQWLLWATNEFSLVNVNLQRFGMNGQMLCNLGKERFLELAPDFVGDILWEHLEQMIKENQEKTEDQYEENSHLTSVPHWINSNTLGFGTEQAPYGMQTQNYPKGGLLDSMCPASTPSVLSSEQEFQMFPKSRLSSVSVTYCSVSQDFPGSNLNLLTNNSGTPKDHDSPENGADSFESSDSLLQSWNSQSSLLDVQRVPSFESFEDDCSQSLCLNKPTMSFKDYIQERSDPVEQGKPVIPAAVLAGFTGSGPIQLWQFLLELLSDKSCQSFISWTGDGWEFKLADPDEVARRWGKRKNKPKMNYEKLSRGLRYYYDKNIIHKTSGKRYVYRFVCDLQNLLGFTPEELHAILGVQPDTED
# Outline: as §1
# SPDEF = molecular target: T9, SPDEF (Homo sapiens, UniProt O95238 1-335)
# T9 sequence: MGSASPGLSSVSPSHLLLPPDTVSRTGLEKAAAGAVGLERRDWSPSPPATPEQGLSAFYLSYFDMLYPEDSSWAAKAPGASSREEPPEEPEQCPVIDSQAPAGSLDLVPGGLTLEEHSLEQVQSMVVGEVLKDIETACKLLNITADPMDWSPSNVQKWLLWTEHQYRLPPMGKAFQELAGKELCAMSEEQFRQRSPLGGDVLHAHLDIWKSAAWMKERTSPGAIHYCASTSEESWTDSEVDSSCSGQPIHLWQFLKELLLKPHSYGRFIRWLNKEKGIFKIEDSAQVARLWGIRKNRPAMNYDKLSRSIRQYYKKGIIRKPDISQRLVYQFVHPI
# Outline: as §1
# ETV7 = molecular target: T10, ETV7 (Homo sapiens, UniProt Q9Y603 1-341)
# T10 sequence: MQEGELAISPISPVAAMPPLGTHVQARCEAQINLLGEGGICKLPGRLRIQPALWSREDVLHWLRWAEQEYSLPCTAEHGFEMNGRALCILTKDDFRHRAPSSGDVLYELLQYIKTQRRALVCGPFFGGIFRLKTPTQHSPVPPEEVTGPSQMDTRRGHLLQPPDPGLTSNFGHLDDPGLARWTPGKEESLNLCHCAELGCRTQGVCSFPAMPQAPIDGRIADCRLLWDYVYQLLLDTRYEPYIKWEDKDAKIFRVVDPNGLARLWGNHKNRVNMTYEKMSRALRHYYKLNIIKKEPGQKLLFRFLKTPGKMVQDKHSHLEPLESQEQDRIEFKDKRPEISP
# Outline: as §1
# ELF5 = molecular target: T11, ELF5 (Homo sapiens, UniProt Q9UKW6-2 1-255)
# T11 sequence: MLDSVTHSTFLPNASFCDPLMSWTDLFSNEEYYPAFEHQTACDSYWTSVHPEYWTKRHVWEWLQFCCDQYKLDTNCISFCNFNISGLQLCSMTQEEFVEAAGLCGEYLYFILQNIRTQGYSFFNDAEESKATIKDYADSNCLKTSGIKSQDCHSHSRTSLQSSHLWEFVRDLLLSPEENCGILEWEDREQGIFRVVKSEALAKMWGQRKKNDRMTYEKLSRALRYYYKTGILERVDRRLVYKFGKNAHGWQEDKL
# Outline: as §1
# ETV3 = molecular target: T12, ETV3 (Homo sapiens, UniProt P41162-2 1-143)
# T12 sequence: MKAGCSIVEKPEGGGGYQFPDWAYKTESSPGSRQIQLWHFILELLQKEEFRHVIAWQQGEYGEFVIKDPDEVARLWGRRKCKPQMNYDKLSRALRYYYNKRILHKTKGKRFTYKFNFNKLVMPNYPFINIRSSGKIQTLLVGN
# Outline: as §1
# ETV6 = ETV6 (Homo sapiens, UniProt P41212 1-452)
# Chain of ETV6 (P41212 whole entry): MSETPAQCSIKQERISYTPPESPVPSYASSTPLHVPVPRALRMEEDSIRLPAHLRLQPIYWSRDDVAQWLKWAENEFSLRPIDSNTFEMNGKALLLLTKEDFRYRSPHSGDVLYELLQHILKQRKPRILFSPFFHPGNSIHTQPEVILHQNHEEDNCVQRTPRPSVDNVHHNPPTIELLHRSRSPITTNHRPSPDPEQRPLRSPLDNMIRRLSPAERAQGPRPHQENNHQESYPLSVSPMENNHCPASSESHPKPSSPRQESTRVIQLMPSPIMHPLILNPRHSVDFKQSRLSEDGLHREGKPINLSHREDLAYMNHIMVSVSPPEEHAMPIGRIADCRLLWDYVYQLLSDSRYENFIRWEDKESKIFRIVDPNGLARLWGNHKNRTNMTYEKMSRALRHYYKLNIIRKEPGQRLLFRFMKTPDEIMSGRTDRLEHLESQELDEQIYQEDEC
# Outline: as §1
Sequence,binding signal (FEV),binding signal (ETV5),binding signal (SPIC),binding signal (ELF4),binding signal (ELK4),binding signal (ETV2),binding signal (ELF3),binding signal (ETV1),binding signal (ERF),binding signal (ETV3L),binding signal (ETS2),binding signal (SPDEF),binding signal (ETV7),binding signal (ELF5),binding signal (ETV3),binding signal (ETV6)
CACCTC,"1.11 fold enrichment (6-mer frequency, TF over GST control)","1.13 fold enrichment (6-mer frequency, TF over GST control)","1.22 fold enrichment (6-mer frequency, TF over GST control)","1.23 fold enrichment (6-mer frequency, TF over GST control)","1.14 fold enrichment (6-mer frequency, TF over GST control)","1.2 fold enrichment (6-mer frequency, TF over GST control)","1.1 fold enrichment (6-mer frequency, TF over GST control)","1.19 fold enrichment (6-mer frequency, TF over GST control)","1.21 fold enrichment (6-mer frequency, TF over GST control)","1.18 fold enrichment (6-mer frequency, TF over GST control)","1.06 fold enrichment (6-mer frequency, TF over GST control)","1.17 fold enrichment (6-mer frequency, TF over GST control)","1.17 fold enrichment (6-mer frequency, TF over GST control)","1.09 fold enrichment (6-mer frequency, TF over GST control)","1.15 fold enrichment (6-mer frequency, TF over GST control)","1.14 fold enrichment (6-mer frequency, TF over GST control)"
CCGGTT,"2.7 fold enrichment (6-mer frequency, TF over GST control)","2.15 fold enrichment (6-mer frequency, TF over GST control)","1.68 fold enrichment (6-mer frequency, TF over GST control)","1.83 fold enrichment (6-mer frequency, TF over GST control)","1.87 fold enrichment (6-mer frequency, TF over GST control)","2.08 fold enrichment (6-mer frequency, TF over GST control)","2.09 fold enrichment (6-mer frequency, TF over GST control)","2.04 fold enrichment (6-mer frequency, TF over GST control)","1.82 fold enrichment (6-mer frequency, TF over GST control)","1.94 fold enrichment (6-mer frequency, TF over GST control)","1.96 fold enrichment (6-mer frequency, TF over GST control)","2.99 fold enrichment (6-mer frequency, TF over GST control)","1.77 fold enrichment (6-mer frequency, TF over GST control)","2.37 fold enrichment (6-mer frequency, TF over GST control)","2.05 fold enrichment (6-mer frequency, TF over GST control)","2.19 fold enrichment (6-mer frequency, TF over GST control)"
GTATAC,"1.2 fold enrichment (6-mer frequency, TF over GST control)","1.24 fold enrichment (6-mer frequency, TF over GST control)","1.2 fold enrichment (6-mer frequency, TF over GST control)","1.3 fold enrichment (6-mer frequency, TF over GST control)","1.29 fold enrichment (6-mer frequency, TF over GST control)","1.1 fold enrichment (6-mer frequency, TF over GST control)","1.18 fold enrichment (6-mer frequency, TF over GST control)","1.31 fold enrichment (6-mer frequency, TF over GST control)","1.41 fold enrichment (6-mer frequency, TF over GST control)","1.16 fold enrichment (6-mer frequency, TF over GST control)","1.32 fold enrichment (6-mer frequency, TF over GST control)","1.3 fold enrichment (6-mer frequency, TF over GST control)","1.2 fold enrichment (6-mer frequency, TF over GST control)","1.31 fold enrichment (6-mer frequency, TF over GST control)","1.23 fold enrichment (6-mer frequency, TF over GST control)","1.19 fold enrichment (6-mer frequency, TF over GST control)"
